Measured values published in PubChem BioAssay (Tox21).
Records with an inconclusive call do not appear. The source holds several records for some structures; these can differ, active in one and inactive in another. The source made the active and inactive calls. Unless noted, calls come from the whole dose curve.

Columns and labels:
[1] = Nuclear factor erythroid 2-related factor 2/antioxidant responsive element (Nrf2/ARE) small molecule agonists: qHTS cell viability counter screen in human keratinocytes (AID 1919968; active = well fitted curve in the direction sought with a large enough effect in the repeat runs; an effect the other way counts as inactive or inconclusive; note: nearly all actives have a fitted effect of over 55% in size)
Method in brief: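 In human HaCaT keratinocytes stably expressing an ARE-driven luciferase, compound exposure lasted 23 h at 37 C under 5% CO2. Viable cells are quantified with a protease-based fluorogenic reagent (CellTiter-Fluor) read 1 h after addition.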

[2] = Nuclear factor erythroid 2-related factor 2/antioxidant responsive element (Nrf2/ARE) small molecule agonists: luciferase reporter gene qHTS assay in human keratinocytes (AID 1919969); note: nearly all actives have a fitted effect of over 35% in size; note: potency is the fitted concentration of half-maximal effect
[3] = target: Gonadotropin-releasing hormone receptor (Homo sapiens) (UniProt P30968); assay: Human gonadotropin-releasing hormone receptor (GnRHR) small molecule agonists, calcium flux assay in GnRHR-HEK293 cells (AID 1920063); note: nearly all actives have a fitted effect of over 35% in size
Method in brief: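 Intracellular calcium rise is the read-out: engineered human GnRHR HEK293 cells, dye-loaded, are exposed to DMSO-dissolved compounds and fluorescence at Ex/Em 480/540 is tracked for 3 min.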

[4] = target: KiSS-1 receptor (Homo sapiens) (UniProt Q969F8); assay: Human kisspeptin (KISS1R) small molecule agonists, calcium flux assay in KISS1R-HEK293 cells (AID 1920064; active = well fitted curve in the direction sought with a large enough effect in the repeat runs; an effect the other way counts as inactive or inconclusive)
Method in brief: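 Concentration-response testing used 15 concentrations in triplicate on human KISS1R-expressing HEK293 cells. Calcium-dependent fluorescence (Ex/Em 480/540) was followed kinetically for 3 min after compound transfer.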

[5] = G protein-coupled receptor (GPCR) small molecule agonists, calcium flux assay: HEK293 wild type cell line counter screen (AID 1920065)
Method in brief: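 Fluorescence intensity signals activation. After overnight (18 h) culture and a 1 h calcium dye load at 37 C, compounds are added by pin tool and the plate read at 480/540 nm for 3 min in 1 s steps.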

[6] = p53 small molecule agonists, cell-based qHTS assay with human liver microsomes (AID 1963577);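 note: p53 response element beta-lactamase reporter cells with liver microsomes plus NADPH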
Method in brief: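 Metabolically competent format: test substances, human liver microsomes and NADPH (both 0.5 mg/mL final) incubated with p53RE-bla cells 16 h at 37 C. Beta-lactamase reporter signal then quantified by fluorescence.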

[7] = p53 small molecule agonists, cell-based qHTS assay with rat liver microsomes (AID 1963578)
Method in brief: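 Each plate received p53RE-bla cells, then compound, then rat liver microsomes and NADPH (both 0.5 mg/mL final). Plates were held 16 h at 37 C, and beta-lactamase activity was detected with LiveBLAzer over 2 h.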

[8] = p53 small molecule agonists, cell-based qHTS assay with human liver microsomes: qHTS cell viability counter screen (AID 1963579); note: nearly all actives have a fitted effect of over 45% in size
Method in brief: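 Tox21 library compounds, delivered from DMSO stocks, were tested on p53RE-bla cells together with 0.5 mg/mL human liver microsomes and 0.5 mg/mL NADPH (final) over 16 h at 37 C; CellTiter-Glo luminescence served as the cytotoxicity measure.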

[9] = p53 small molecule agonists, cell-based qHTS assay with rat liver microsomes: qHTS cell viability counter screen (AID 1963580); note: nearly all actives have a fitted effect of over 45% in size
Method in brief: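 Cytotoxicity counter screen: intracellular ATP read by CellTiter-Glo luminescence in the p53 reporter wells. HCT-116 p53RE-bla cells were treated for 16 h at 37 C alongside rat liver microsomes and NADPH, each 0.5 mg/mL final.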

[10] = p53 small molecule agonists, cell-based qHTS assay: qHTS cell viability counter screen (AID 1963581); note: nearly all actives have a fitted effect of over 45% in size
Method in brief: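 Luminescence from CellTiter-Glo, reflecting ATP content, serves as the cytotoxicity measure; it is taken after the 2 h reporter substrate step in HCT-116 p53RE-bla cells dosed for 16 h at 37 C.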

[11] = p53 small molecule agonists, cell-based qHTS assay (AID 1963582; active = well fitted activation curve with a large enough effect in the signal ratio in the repeat runs, not every such curve was filed as active; the % refers to the signal ratio)
Method in brief: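 After plating, p53RE-bla cells sat 5 h in the incubator; compounds or DMSO vehicle were pinned in; a 16 h incubation at 37 C followed; FRET substrate was added and, 2 h later at RT, fluorescence was measured.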

[12] = target: 5-hydroxytryptamine receptor 2A (Homo sapiens) (UniProt P28223); assay: 5-hydroxytryptamine receptor 2A (HTR2A) small molecule antagonists, cell-based qHTS assay (AID 1963586); note: nearly all actives have a fitted effect of over 45% in size
Method in brief: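 CHO cells stably expressing human HTR2A were plated for 18 h at 37 C, then loaded with calcium dye for 1 h. Compounds were preincubated 5 min at room temperature before DOI (4 nM solution) was added. Kinetic fluorescence was read for 3 min.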

[13] = target: Muscarinic acetylcholine receptor M1 (Homo sapiens) (UniProt P11229); assay: Cholinergic receptor muscarinic 1 (CHRM1) small molecule antagonists, cell-based qHTS assay (AID 1963588); note: nearly all actives have a fitted effect of over 40% in size
Method in brief: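 Compounds were tested at 15 concentrations in three independent runs. Dye-loaded CHRM1-CHO cells were exposed 5 min at room temperature before stimulation by acetylcholine added at 50nM. Intracellular calcium was read kinetically on FDSS for 3 min.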

[14] = target: Muscarinic acetylcholine receptor M1 (Homo sapiens) (UniProt P11229); assay: Cholinergic receptor muscarinic 1 (CHRM1) small molecule agonists, cell-based qHTS assay (AID 1963589); note: nearly all actives have a fitted effect of over 35% in size
Method in brief: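 Fluorescent calcium dye reports M1 activation in stably transfected CHO cells. Compounds, 15 concentrations, added after 1 h dye loading at 37 C; kinetic reading at 1 sec intervals.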

[15] = cAMP Responsive Elements (CRE) small molecule agonists, cell-based qHTS assay (AID 1963590)
Method in brief: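 Compound exposure lasted 3 h at 37 C/5% CO2 in CRE-bla HEK 293T cells grown in assay medium with 10% dialyzed FBS and 25 mM HEPES. Reporter signal came from LiveBLAzer B/G FRET substrate, 2 h, room temperature.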

[16] = cAMP Responsive Elements (CRE) small molecule antagonists, cell-based qHTS assay (AID 1963591; active = well fitted inhibition curve with a large enough effect in the signal ratio in the repeat runs, not every such curve was filed as active; the % refers to the signal ratio)
Method in brief: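 Stimulation used NKH477 at a final 0.25 uM for 3 h in compound-treated CRE-bla HEK293T cells, seeded 18 h beforehand. Reporter activity was measured with LiveBLAzer B/G FRET substrate after 2 h at room temperature.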

[17] = target: Beta-2 adrenergic receptor (Homo sapiens) (UniProt P07550); assay: Adrenergic beta2 receptor (ADRB2) small molecule antagonists, cell-based qHTS assay (AID 1963592); note: nearly all actives have a fitted effect of over 50% in size; note: potency is the fitted concentration of half-maximal effect
Method in brief: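 Assay format: CHO-ADRB2 cells, 18-20hr seeding at 37C/5% CO2, then compound plus 1nM isoproterenol agonist mix for 0.5hr RT. Homogeneous time-resolved fluorescence cAMP detection after 1hr, expressed as 665/615 nm ratio.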

[18] = target: D(2) dopamine receptor (Homo sapiens) (UniProt P14416); assay: Dopamine D2 receptor (DRD2) small molecule agonists, cell-based qHTS assay (AID 1963594); note: nearly all actives have a fitted effect of over 35% in size
Method in brief: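 cAMP accumulation in DRD2-HEK293 cells measured by HTRF after 1 h detection; compounds added 10 min before NKH477 (200nM […]) forskolin-analogue stimulation, 30 min at room temperature, with Ro20-1724 present at 0.1 mM final.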

[19] = target: D(2) dopamine receptor (Homo sapiens) (UniProt P14416); assay: Dopamine D2 receptor (DRD2) small molecule antagonists, cell-based qHTS assay (AID 1963595; active = well fitted inhibition curve with a large enough effect in the signal ratio in the repeat runs, with a control signal flat; the % refers to the signal ratio)
Method in brief: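 Cells were plated and grown for 24 h at 37 °C. Ro20-1724 (0.1 mM final) went in first, then compound for 10 min. NKH477 (200 nM) with quinpirole (12 nM) followed for 30 min at RT, then HTRF detection reagents for 1 h.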

[20] = target: 5-hydroxytryptamine receptor 2A (Homo sapiens) (UniProt P28223); assay: 5-hydroxytryptamine receptor 2A (HTR2A) small molecule agonists, cell-based qHTS assay (AID 1963587); note: nearly all actives have a fitted effect of over 30% in size
Method in brief: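 Kinetic calcium-flux fluorescence (2 min, 1 sec intervals) after compound addition in agonist mode. HTR2A-CHO cells were cultured 18 h, then dye-loaded 1 h at 37 C.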

Measured: Potency

Chain of D(2) dopamine receptor (Homo sapiens) (P14416 whole entry, looked up): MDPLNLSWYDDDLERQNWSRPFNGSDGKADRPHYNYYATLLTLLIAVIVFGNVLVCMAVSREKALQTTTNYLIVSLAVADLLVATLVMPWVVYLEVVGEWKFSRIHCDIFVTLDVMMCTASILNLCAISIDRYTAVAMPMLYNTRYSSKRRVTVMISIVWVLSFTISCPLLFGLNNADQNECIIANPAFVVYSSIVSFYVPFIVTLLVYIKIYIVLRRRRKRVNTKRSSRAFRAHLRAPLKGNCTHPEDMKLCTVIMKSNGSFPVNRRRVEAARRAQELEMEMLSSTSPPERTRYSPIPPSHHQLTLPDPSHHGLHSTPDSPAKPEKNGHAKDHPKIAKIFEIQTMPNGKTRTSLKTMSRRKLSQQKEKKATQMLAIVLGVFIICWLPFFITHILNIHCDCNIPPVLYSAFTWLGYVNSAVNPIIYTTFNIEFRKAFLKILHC
Chain of Muscarinic acetylcholine receptor M1 (Homo sapiens) (P11229 whole entry, looked up): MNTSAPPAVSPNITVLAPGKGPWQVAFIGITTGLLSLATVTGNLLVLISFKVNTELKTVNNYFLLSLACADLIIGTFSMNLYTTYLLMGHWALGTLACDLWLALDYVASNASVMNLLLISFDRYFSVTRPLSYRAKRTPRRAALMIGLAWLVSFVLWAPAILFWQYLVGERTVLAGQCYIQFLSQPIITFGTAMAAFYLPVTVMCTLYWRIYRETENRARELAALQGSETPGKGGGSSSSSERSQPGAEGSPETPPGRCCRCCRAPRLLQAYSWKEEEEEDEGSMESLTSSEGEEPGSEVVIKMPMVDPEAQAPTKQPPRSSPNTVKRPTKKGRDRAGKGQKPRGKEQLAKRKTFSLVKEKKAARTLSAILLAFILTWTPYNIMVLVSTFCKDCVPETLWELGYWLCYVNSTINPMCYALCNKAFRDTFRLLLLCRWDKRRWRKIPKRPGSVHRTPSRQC
Chain of 5-hydroxytryptamine receptor 2A (Homo sapiens) (P28223 whole entry, looked up): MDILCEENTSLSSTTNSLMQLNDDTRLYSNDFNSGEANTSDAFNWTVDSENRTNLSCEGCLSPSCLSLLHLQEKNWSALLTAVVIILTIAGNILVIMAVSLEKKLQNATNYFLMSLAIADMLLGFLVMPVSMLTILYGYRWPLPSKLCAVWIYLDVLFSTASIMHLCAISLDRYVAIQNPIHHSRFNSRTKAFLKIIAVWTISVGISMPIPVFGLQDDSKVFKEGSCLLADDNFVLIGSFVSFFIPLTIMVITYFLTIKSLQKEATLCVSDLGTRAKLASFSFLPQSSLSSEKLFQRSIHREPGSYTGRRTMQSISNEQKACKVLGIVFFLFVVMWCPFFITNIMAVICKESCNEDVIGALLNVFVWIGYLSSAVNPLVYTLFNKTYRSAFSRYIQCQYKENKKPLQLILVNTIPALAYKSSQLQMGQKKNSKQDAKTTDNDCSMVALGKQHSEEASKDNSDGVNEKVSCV
Chain of Gonadotropin-releasing hormone receptor (Homo sapiens) (P30968 whole entry, looked up): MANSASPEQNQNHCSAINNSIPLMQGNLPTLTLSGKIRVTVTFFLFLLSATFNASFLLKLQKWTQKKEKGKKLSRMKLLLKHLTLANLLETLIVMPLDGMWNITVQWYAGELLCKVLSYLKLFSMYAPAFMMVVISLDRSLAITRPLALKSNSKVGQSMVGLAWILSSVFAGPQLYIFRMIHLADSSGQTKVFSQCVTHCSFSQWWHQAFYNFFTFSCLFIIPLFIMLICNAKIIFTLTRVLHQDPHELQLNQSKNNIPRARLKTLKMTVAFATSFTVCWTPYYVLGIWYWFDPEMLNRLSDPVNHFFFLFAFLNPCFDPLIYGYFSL
Chain of Beta-2 adrenergic receptor (Homo sapiens) (P07550 whole entry, looked up): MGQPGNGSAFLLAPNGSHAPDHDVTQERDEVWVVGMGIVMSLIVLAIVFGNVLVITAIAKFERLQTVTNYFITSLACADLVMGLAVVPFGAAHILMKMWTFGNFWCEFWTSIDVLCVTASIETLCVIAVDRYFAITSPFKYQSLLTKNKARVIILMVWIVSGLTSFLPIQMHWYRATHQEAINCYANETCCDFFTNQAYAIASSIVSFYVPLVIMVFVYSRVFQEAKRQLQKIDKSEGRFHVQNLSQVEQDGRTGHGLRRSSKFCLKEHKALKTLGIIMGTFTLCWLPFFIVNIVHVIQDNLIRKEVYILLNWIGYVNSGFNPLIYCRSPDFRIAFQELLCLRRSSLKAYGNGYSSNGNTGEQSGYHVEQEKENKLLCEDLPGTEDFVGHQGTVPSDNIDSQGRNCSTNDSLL
Chain of KiSS-1 receptor (Homo sapiens) (Q969F8 whole entry, looked up): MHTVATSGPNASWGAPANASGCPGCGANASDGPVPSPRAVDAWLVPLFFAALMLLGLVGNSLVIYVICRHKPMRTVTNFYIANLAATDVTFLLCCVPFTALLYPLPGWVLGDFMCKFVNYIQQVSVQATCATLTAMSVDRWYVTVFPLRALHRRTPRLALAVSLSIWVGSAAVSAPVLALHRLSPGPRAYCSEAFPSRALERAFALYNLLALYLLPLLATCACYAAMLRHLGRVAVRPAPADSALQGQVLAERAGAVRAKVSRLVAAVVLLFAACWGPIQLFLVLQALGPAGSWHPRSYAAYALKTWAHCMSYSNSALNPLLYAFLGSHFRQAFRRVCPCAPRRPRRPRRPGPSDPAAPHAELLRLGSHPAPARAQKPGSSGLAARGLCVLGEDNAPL

NC(=O)CCl
active: [2] 61.1 µM
not listed: [20]
inactive: all other assays above

CCC(C)(C#N)N=NC(C)(C#N)CC (configuration not stated)
not listed: [20]
inactive: all other assays above

O=C(O)c1cc(Cl)ccc1Cl
not listed: [20]
inactive: all other assays above

NCCOS(=O)(=O)O
not listed: [12] | [19]
inactive: all other assays above

OC(c1ccc(Cl)cc1)(c1cncnc1)c1ccccc1Cl (configuration not stated)
24.8 µM (active) and inactive: [2]
active: [17] 69.8 µM
not listed: [14] | [16] | [20]
inactive: all other assays above

FC(Cl)(Cl)Cl
not listed: [13] | [16]
inactive: all other assays above

c1nc[nH]n1
not listed: [12]
inactive: all other assays above

O=[N+]([O-])c1ccc(CBr)cc1
not listed: [11] | [15]
inactive: all other assays above
